Screening data (PubChem BioAssay)
USP17 block: inhibitors of human USP17 deubiquitinase | purified USP17, Ub-rhodamine cleavage fluorescence, 3 h | inhibition, % at 50 µM | 47,000 tested, 6.5% active | AID 1645855
USP28 block: human USP28 deubiquitinase inhibition; purified USP28, Ub-rhodamine cleavage fluorescence, 30 min; inhibition, % at 25 µM; 47,000 tested, 3% active
Target sequence (Q96RU2 whole entry, looked up): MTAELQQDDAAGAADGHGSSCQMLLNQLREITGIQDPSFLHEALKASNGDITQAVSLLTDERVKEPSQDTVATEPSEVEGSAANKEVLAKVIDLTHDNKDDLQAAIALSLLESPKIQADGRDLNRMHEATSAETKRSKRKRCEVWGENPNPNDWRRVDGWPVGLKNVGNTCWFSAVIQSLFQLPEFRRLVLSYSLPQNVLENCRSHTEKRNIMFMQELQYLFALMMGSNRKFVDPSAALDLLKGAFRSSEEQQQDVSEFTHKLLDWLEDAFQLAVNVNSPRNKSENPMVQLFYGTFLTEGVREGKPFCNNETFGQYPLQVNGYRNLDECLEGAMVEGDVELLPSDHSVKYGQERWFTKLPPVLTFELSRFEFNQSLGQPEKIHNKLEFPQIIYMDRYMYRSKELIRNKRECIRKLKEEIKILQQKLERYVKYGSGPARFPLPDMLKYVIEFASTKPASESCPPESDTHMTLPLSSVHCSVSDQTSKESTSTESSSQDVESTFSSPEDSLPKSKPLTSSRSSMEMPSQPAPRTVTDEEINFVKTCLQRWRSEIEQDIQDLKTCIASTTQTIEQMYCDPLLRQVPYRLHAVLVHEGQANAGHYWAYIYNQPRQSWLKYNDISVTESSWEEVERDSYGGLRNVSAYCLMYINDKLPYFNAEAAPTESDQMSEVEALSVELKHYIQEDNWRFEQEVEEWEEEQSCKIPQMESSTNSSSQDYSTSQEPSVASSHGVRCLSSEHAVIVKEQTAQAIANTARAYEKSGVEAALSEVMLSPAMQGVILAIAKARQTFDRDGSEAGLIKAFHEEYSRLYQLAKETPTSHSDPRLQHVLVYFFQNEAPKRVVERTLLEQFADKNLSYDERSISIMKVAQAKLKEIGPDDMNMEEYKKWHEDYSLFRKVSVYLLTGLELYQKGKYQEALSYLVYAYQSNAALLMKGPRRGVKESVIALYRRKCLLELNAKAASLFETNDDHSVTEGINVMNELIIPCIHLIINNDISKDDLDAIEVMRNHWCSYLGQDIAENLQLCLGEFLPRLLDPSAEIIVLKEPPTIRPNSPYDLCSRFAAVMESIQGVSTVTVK
USP30 block: human USP30 deubiquitinase inhibition; purified USP30, Ub-rhodamine cleavage fluorescence; AID 1645860; 47,000 tested, 5.3% active; inhibition, % at 25 µM; Q70CQ3
OTUD3 inh: blocks human OTUD3 ubiquitin-rhodamine cleavage; Q5T2D3; purified OTUD3, Ub-rhodamine fluorescence, 2 h; inhibition, % at 25 µM; 47,000 tested, 0.7% active; AID 1645858
Active calls of the source: *; i = inactive; nt = not tested or not shown. This is a sample that favours compounds with a hit; in the whole collection about 11% have one here. No stated cut-off is given here; in the data, active means inhibition above about 30%; inactive means the rest.

SMILES	USP17 block	USP28 block	USP30 block	OTUD3 inh
Cc1nn(C)c2c1[C@@H](c1ccc(F)cc1)[C@H](NC(=O)c1ccccc1)C(=O)N2	8	80*	13	13
Cc1cccc(N2C(=O)c3cccnc3C2CC(=O)N2CCCCC2)c1 (centres undefined)	6	3	7	6
O=C(Cc1ccccc1)c1ccc(Br)s1	25	35*	9	15
O=C(Cn1cc(-c2nnco2)c2ccccc21)NC1CCCCCC1	38*	-6	-9	2
Fc1ccc(Nc2nc(Nc3cccc(F)c3)nc3nccnc23)cc1	7	-173	61*	1
O=C(O)CCCCc1cc(O)cc(O)c1	-44	-20	-78	-12
COc1ccccc1CNC(=O)Cc1cc(-c2ccc(Cl)cc2)on1	14	-18	-54	-14
Cc1sc(NC(=O)CN2CCCCC2)nc1-c1ccc2c(c1)CCN2C(=O)c1cccc(F)c1	36*	0	0	0
Cc1ccc(NC(=O)CCc2nc(CSc3nnc(-c4ccccc4)o3)no2)cc1C	8	14	31*	15
Cc1ccc(NC(=O)Cn2c(C)ccc(NC(=O)Nc3cccc(C)c3)c2=O)cc1	-2	-4	-20	-1
COCC(=O)Nc1cc(F)c2nc(N3CCOCC3)ccc2c1	63*	-2	-31	-12
Cc1ccc(NC(=O)CNC(c2ccccc2)c2ccccc2)c(F)c1	-13	1	0	-14
CCOC(=O)c1cc2c(ccn2C)n1Cc1ccc(C#N)cc1	20	-35	-135	-29
Cc1cccc(-c2nc(C3CCN(C(=O)C(NC(=O)c4ccco4)C(C)C)CC3)no2)c1 (centres undefined)	20	3	10	1
Cc1ccc2c(c1)OCC(=O)N2Cc1nc(-c2ccc(F)cc2)no1	-36	-12	-48	-5
O=C(NCc1cccnc1)c1cn2cc(Cl)ccc2n1	0	-5	0	-1
Cc1nnc(-c2coc(S(=O)(=O)N3CCN(c4ccccc4F)CC3)c2)o1	20	0	39*	9
Cc1ccccc1CC(=O)N1CCN(C(=O)c2cc(-c3cccnc3)n[nH]2)CC1	-17	10	21	4
Cc1ccc(NC(=O)/C=C/c2cccc(C(F)(F)F)c2)c(O)c1	58*	27	45*	11
O=C(CCc1nnc2n(Cc3ccccc3)c(=O)c3ccccc3n12)N1CCCC1	6	7	17	5
COc1ccc(NC(=O)c2nc(C3CCC3)oc2C)cc1Cl	3	10	-2	-1
O=C1NC2(CCN(S(=O)(=O)c3ccc(F)c(F)c3)CC2)Nc2ccccc21	-8	-16	-13	-6
COc1cc(C)ccc1OCC(=O)Nc1ccc(Oc2ccccc2)cc1	9	18	28	22
CCc1ccccc1NC(=O)COc1ccc(Nc2ccccc2)cc1	46*	22	39*	25
CCc1noc(-c2ccn3c(CC(=O)Nc4ccccc4C)nnc3c2)n1	25	1	12	10
SMILES	USP17 block	USP28 block	USP30 block	OTUD3 inh
Cc1ccc(OCCn2c(=N)n(C(C)C)c3ccccc32)cc1	8	78*	28	1
Cc1ccc(NC(=O)N2CCC(c3nc(C(=O)N(C)C)c(C)o3)CC2)cc1Cl	-7	-11	-5	-10
COc1ccccc1CN1C(=O)c2nc3ccccc3n2CC1(C)C(=O)NC1CCCC1 (centres undefined)	-2	10	30*	11
O=C(Cn1cnc(-c2noc(-c3ccncc3)n2)c1)N1CCN(c2ccc(F)cc2)CC1	16	4	-4	5
COCc1cc(Sc2ccc(OC)cc2)nc(-c2ccccc2)n1	1	0	3	3
Fc1ccc(N2CCN(c3ncnc4nc[nH]c34)CC2)cc1	-2	-13	7	3
CC1=C(c2ccc(F)cc2)S(=O)(=O)NC1=NCC(=O)Nc1ccc(F)cc1F	36*	2	54*	1
CCCCc1nc2sc3c(NCCCO)ncnc3c2c2c1COC(C)(C)C2	46*	-7	0	-1
Cc1ccc(CNC(=O)c2cc3occc3c(Nc3ccccc3)n2)cc1	49*	-17	-186	-16
Cn1c(N)c(C(=O)Cn2nnc(-c3ccccc3Cl)n2)c(=O)n(C)c1=O	-7	-20	-5	-9
Cc1ccc([N+](=O)[O-])cc1NC(=O)CCN1C(=O)c2ccccc2S1(=O)=O	31*	7	49*	7
Cc1sc(NC(=O)CN2CCCC2)nc1-c1ccc2c(c1)CCN2S(=O)(=O)c1ccccc1	39*	3	-16	-8
COc1ccccc1-c1noc2ncnc(NCc3ccco3)c12	-1	0	-23	1
Cc1nc(SC(C)C(=O)Nc2ccccc2)c2sc3nc4c(cc3c2n1)COC(C)(C)C4 (centres undefined)	11	0	18	14
CCOC(=O)COc1nc(-c2cccs2)cc(C(F)(F)F)c1C#N	22	9	10	12
CN(C)S(=O)(=O)c1cccc(NC(=O)c2ccc(N3CCCC3=O)cc2)c1	48*	44*	32*	14
NC(=O)c1cccc(NC(=O)c2cc(Cl)c3c(c2)OCO3)c1	-12	48*	-11	-9
Cc1cccc(NC(=O)c2cc3ccccc3c(=O)s2)c1	69*	nt	nt	0
Cc1ccccc1[C@H]1C[C@@H](O)[C@@H](O)[C@@H]1NC(=O)c1c(C)noc1C	11	0	5	4
Cc1ccc(-c2cc(C#N)c(=O)n(Cc3ccccc3)c2)cc1	7	0	11	13
COc1ccc(NS(=O)(=O)c2cccc(NC(=O)CC(=O)c3ccc([N+](=O)[O-])cc3)c2)cc1	76*	nt	nt	0
COc1ccc(-c2nc(-c3nnn(Cc4ccccc4)c3C)no2)cc1OC	6	23	1	0
O=C(Nc1ccc(Sc2ccc(F)cc2)cc1)c1cccc(C(F)(F)F)c1	17	24	40*	19
COc1ccc(CSc2nc3ccccc3[nH]2)cc1OC	-2	2	-7	-1
COc1cccc(CNCc2c(C(=O)O)n(Cc3ccccc3F)c3ccccc23)c1OC	17	5	-8	-9
Cc1ncoc1C(=O)N1CCCCC1c1ncc(Cc2cccc(Cl)c2)o1 (centres undefined)	3	16	6	10
CCN(C1CCS(=O)(=O)C1)S(=O)(=O)c1ccc(C)cc1 (centres undefined)	0	-5	0	-3
Cc1ccc(S(=O)(=O)N2CCN(S(=O)(=O)N3CCCCCC3)CC2)cc1	21	4	40*	8
O=C(CC1C(=O)Nc2nc(-c3ccccc3)nn21)Nc1cccc2ccccc12 (centres undefined)	84*	0	-4	-5
